This note sets out measurements from PubChem BioAssay (NCATS).

For test [1], the system named is TAB165. Put plainly: qHTS profiling for inhibitors of Plasmodium falciparum proliferation (AID 504749). Note: nearly all actives have a fitted effect of over 60% in size. Note: potency is the fitted concentration of half-maximal effect. As to conditions: P. falciparum in erythrocytes, SYBR Green DNA, 72 h; series mostly up to 28.7 µM. The gist of the method: (§1)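 Quantitative HTS: compounds pinned into medium, infected erythrocytes added (0.3% parasitemia, 2.5% hematocrit), 72 h culture at 37 C under 5% CO2. Saponin/Triton lysis with SYBR Green I, overnight RT, then fluorescence read.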
Background: Quantitative high-throughput screening tests each substance at several concentrations.

Test [2] deals with W2. The description is as above. The settings on record: P. falciparum in erythrocytes, SYBR Green DNA, 72 h; series mostly up to 28.7 µM. The gist of the method: as §1
For test [3], the system named is CRL-7250. The experiment in a line: Cytotoxic Profiling of Annotated Libraries Using Quantitative High-Throughput Screening (AID 1296008). For max response: % is set by controls: 0 for no effect and ±100 for the full control effect. Note: nearly all actives have a fitted effect of over 60% in size. The settings on record: Five cell lines viability, CellTiter-Glo ATP luminescence, 48-72 h; max response: hits give low values. The gist of the method: (§2)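 Compounds were pin-transferred onto cells and incubated 48 or 72 hr at 37 degree Celsius, 95% humidity. CellTiter-Glo was added, plates sat 10 min at room temperature, then ATP-coupled luminescence was imaged as the viability read-out.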
A general note: ATP-based viability assays read luminescence as a measure of living cells.

The test system of test [4] is HEK293. The test is described as above. The settings on record: Five cell lines viability, CellTiter-Glo ATP luminescence, 48-72 h; max response: hits give low values. In outline:
as §2

In test [5] the test system is HaCat. The test is described as above. As to conditions: Five cell lines viability, CellTiter-Glo ATP luminescence, 48-72 h; max response: hits give low values. In outline: as §2
Test [6] has as its system KB-3-1. The description is as above. As to conditions: Five cell lines viability, CellTiter-Glo ATP luminescence, 48-72 h; max response: hits give low values. In outline:
as §2

Test [7] deals with NIH3T3. The test is described as above. The settings on record: Five cell lines viability, CellTiter-Glo ATP luminescence, 48-72 h; max response: hits give low values. The gist of the method: as §2
Test [8] relates to MCC-13. Put plainly: qHTS assay to identify novel small-molecules to repurpose for Merkel cell carcinoma treatment (AID 1296009). For activity change, negative = cytotoxicity: % is set by controls: 0 for no effect and ±100 for the full control effect. Note: nearly all actives have a fitted effect of over 60% in size. As to conditions: MCC and control cell lines, CellTiter-Glo viability, 72 h; series mostly up to 46 µM. In outline: (§3)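 Viability readout: ATP luminescence (CellTiter-Glo) after 72 hr drug exposure at 37 degree celsius. Dose-response format was 8 points for NPC and 11 points for MIPE; data normalized to in-plate controls.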

In test [9] the test system is MCC-26. Described as above. The settings on record: MCC and control cell lines, CellTiter-Glo viability, 72 h; series mostly up to 46 µM. In outline:
as §3

Test [10] deals with MKL-1. Described as above. As to conditions: MCC and control cell lines, CellTiter-Glo viability, 72 h; series mostly up to 46 µM. The gist of the method:
as §3

The test system of test [11] is MKL-2. The description is as above. As to conditions: MCC and control cell lines, CellTiter-Glo viability, 72 h; series mostly up to 46 µM. In outline:
as §3

The subject of test [12] is UISO. The description is as above. The settings on record: MCC and control cell lines, CellTiter-Glo viability, 72 h; series mostly up to 46 µM. The gist of the method:
as §3

Test [13] deals with WaGa. The test is described as above. As to conditions: MCC and control cell lines, CellTiter-Glo viability, 72 h; series mostly up to 46 µM. The gist of the method: as §3
In test [14] the test system is C33A. The experiment in a line: Primary qHTS to identify gynecologic anti-cancer compounds using libraries of approved drugs and bioactive compounds (AID 1345084). Note: % is set by controls: 0 for no effect and ±100 for the full control effect; nearly all actives have a fitted effect of over 55% in size. As to conditions: Gynecologic cancer cell panel viability, ATPlite luminescence, 48 h; series mostly up to 57.5 µM. In outline:
(§4)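 Cells, 1,000 per well, were allowed to settle for 16 h at 37 C before compound addition. Five concentrations were tested for 48 h, and viability was read by ATPlite luminescence after 15 min at room temperature.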

The test system of test [15] is CAOV3. The description is as above. As to conditions: Gynecologic cancer cell panel viability, ATPlite luminescence, 48 h; series mostly up to 57.5 µM. The gist of the method: as §4
Test [16] concerns CASKI. Described as above. The settings on record: Gynecologic cancer cell panel viability, ATPlite luminescence, 48 h; series mostly up to 57.5 µM. In outline:
as §4

Test [17] deals with Es-2. Described as above. As to conditions: Gynecologic cancer cell panel viability, ATPlite luminescence, 48 h; series mostly up to 57.5 µM. The gist of the method:
as §4

For test [18], the system named is HACAT. Put plainly: qHTS assay to identify novel small-molecules to repurpose for Merkel cell carcinoma treatment (AID 1296009). For activity change, negative = cytotoxicity: % is set by controls: 0 for no effect and ±100 for the full control effect. Note: nearly all actives have a fitted effect of over 60% in size. As to conditions: MCC and control cell lines, CellTiter-Glo viability, 72 h; at 44.8 µM (top of the series) unless noted. The gist of the method: as §3
In test [19] the test system is HEK293T. Described as above. As to conditions: MCC and control cell lines, CellTiter-Glo viability, 72 h; at 44.8 µM (top of the series) unless noted. In outline:
as §3

For test [20], the system named is NIH3T3. Described as above. The settings on record: MCC and control cell lines, CellTiter-Glo viability, 72 h; at 44.8 µM (top of the series) unless noted. The gist of the method: as §3

Values joined by “and” are separate entries in the source; they are usually repeats but may differ in a detail not shown here. Identical values can stand only once. Results filed as inconclusive are left out. Unmarked numbers belong to inactive results. Active and inactive are the calls of the source. Calls come from the whole dose curve; as a rule, active = well fitted curve in the direction sought with a large enough effect; inconclusive = small, poorly fitted or top-dose-only effect, or another doubt; inactive = no such curve, though single readings can be large; an effect the other way counts as inactive or inconclusive.

Regarding `CCCCc1ncc(/C=C(\Cc2cccs2)C(=O)O)n1Cc1ccc(C(=O)O)cc1`, the Potency result in test [1], in test [2], in test [8], in test [9], in [10] and in test [11] was “inactive” each time. The Potency result in test [12], in test [13], in test [14], in test [15], in test [16] and in test [17] was “inactive” in each case. Moreover, the max response in [3] is 0.696%; in test [4], 1.61% and 1.3%; in [5], -8.96%; in test [6], -5.45% and 6.97%; in test [7] it was -1.7%. The result in test [3] was inactive.

`C/C(=C(\CCOP(=O)(O)O)SC(=O)c1ccccc1)N(C=O)Cc1cnc(C)nc1N`: the max response is -3.12% in test [3] and 9.44% in test [6]. Besides, the molecule was classed as inactive in [4], in test [5] and in [7]. Also, the outcome in test [18], in test [19] and in test [20] was “inactive [at 4.96 µM]” throughout. Further, the activity change, negative = cytotoxicity in test [8] was -6.17% [at 4.84 µM]; in test [9], 20.3% [at 4.84 µM]; in test [10], 2.11% [at 4.84 µM]; in test [11], 12.5% [at 4.84 µM]; in [12] it was 22.4% [at 4.84 µM]; in test [13], 24.3% [at 4.84 µM]. In addition, the activity change, negative = cytotoxicity in [14] was 4.02% [at 6.55 µM]; in test [15] it was -0.0932% [at 6.55 µM]; in test [16] it was 2.61% [at 6.55 µM]; in test [17] it was -4.63% [at 6.55 µM].

For the molecule `CC(C)(O)c1ccccc1CC[C@@H](SCC1(CC(=O)O)CC1)c1cccc(/C=C/c2ccc3ccc(Cl)cc3n2)c1`, the max response in [3] was -23.3%; in test [4], 4.81%; in [6], -11.2% and 6.98%; in test [7], -22.4%. Besides, the result in test [5], in test [7], in test [18] and in test [20] was inactive. The Potency entry in test [8], in [10], in [11], in test [12], in [13] and in test [14] was “inactive” each time. In addition, the Potency entry in test [16] and in test [17] was “inactive” each time.

Take `c1ccc(CN(CC2=NCCN2)c2ccccc2)cc1`: in test [2], the Potency was 7.57 µM (active). Moreover, the max response in [3] was 3.95% and 1.52%; in test [4] it was 0.31% and -21.2%; in test [5], 4.83%; in test [6], -11.4% and 8.49%; in test [7], 2.96%. The call in test [5], in [7], in test [18] and in test [20] was inactive. In addition, the Potency entry in test [8], in [10], in test [11], in test [12], in test [13] and in test [14] was “inactive” in each case. Also, the Potency entry in test [16] and in test [17] was “inactive” in each case.

`Nc1nc2c(ncn2CCC(CO)CO)c(=O)[nH]1`: the Potency entry in [1], in test [2], in test [8], in [10], in test [11] and in [12] was “inactive” in each case. For the same molecule, the Potency entry in [13], in [14], in test [15], in test [16] and in [17] was “inactive” each time. Also, the max response in test [3] was -22.4% and -4.66%; in test [4] it was -4.76% and -4.47%; in [6], 13.5% and 1.71%; in test [7] it was 1.75%. Further, the molecule was called inactive in test [5], in test [7], in test [18] and in [20].

In the case of `NS(=O)(=O)c1cc2c(cc1C(F)(F)F)NC(Cc1ccccc1)NS2(=O)=O` (configuration not stated), the figures for the max response in test [3] and in test [6] were -4.39% and -0.539%, respectively. Also, the call in [4], in test [5], in test [7], in test [18], in test [19] and in test [20] was inactive. Besides, the Potency result in test [8], in [9], in test [10], in test [11], in test [12] and in test [13] was “inactive” throughout. Besides, the Potency result in [14], in test [15], in test [16] and in test [17] was “inactive” throughout.
